FBA Mtb inh = Mtb fructose-bisphosphate aldolase inhibition. P9WQA3. AID 588726. inhibition, % at 1 µM. purified M. tuberculosis FBA, fluorescence read-out. 360,000 compounds, 2.3% hits;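 note: 0% = vehicle and 100% = reference inhibitor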
Target sequence (P9WQA3 whole entry, looked up): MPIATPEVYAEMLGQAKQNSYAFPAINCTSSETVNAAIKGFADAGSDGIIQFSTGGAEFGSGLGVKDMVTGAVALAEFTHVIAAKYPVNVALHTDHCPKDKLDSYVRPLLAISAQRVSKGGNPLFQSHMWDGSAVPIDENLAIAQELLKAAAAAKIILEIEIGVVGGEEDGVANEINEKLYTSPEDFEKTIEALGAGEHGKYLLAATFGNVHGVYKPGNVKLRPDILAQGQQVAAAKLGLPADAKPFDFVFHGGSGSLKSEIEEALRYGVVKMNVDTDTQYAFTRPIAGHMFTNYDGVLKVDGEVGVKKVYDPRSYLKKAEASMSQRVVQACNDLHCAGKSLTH
PfHsp40 rescue = restores yeast growth despite PfHsp40 toxicity. 340,000 compounds, 0.68% hits. S. cerevisiae expressing PfHsp40, growth rescue, ATP luminescence. AID 504582. growth rescue, % at 12.5 µM; in the data active = growth rescue above about 28%, passing the limit was not always enough;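 note: yeast W303a lacking pdr1 and pdr3 grown in galactose medium; growth measured after three days at 30 °C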
PrPC TRFRET = reduces human prion protein on the cell surface. cell surface PrPC, TR-FRET read-out. 370,000 compounds, 0.43% hits. P04156. inhibition, % at 13.8 µM; in the data active = inhibition above about 24%; note: 0% = median of the test wells and 100% = reference compound wells
BJeLR viability = BJeLR cell viability loss; BJeLR (HRASV12) viability, CellTiter-Glo ATP luminescence, 48 h; inhibition, % (no concentration beside the values); 300,000 compounds, 0.17% hits; AID 1554; in the data active = inhibition above about 50%
GDH-TPI counter-1 = inhibits GDH-TPI coupling enzymes, artifact for Mtb FBA screen | GDH-TPI coupled enzyme counterscreen, NADH absorbance | inhibition, % at 4.8 µM | 360,000 compounds, 1.2% hits; in the data active = inhibition above about 30%;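 note: 0% = DMSO wells and 100% = wells lacking the enzyme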
PrP 5UTR inh = suppresses PrP 5' UTR mRNA reporter expression; cell-based PrP 5' UTR mRNA reporter, plate reader; inhibition, % (concentration not given with the values); 340,000 compounds, 0.35% hits; AID 488862; in the data active = inhibition above about 52%; note: 0 = median of the neutral control wells
Mtb FBA inh conf = confirmation of M. tuberculosis fructose-bisphosphate aldolase inhibitors; shares compounds with FBA Mtb inh; purified M. tuberculosis FBA, fluorescence read-out; inhibition, % at 1 µM; 5,600 compounds, 78% hits; AID 651616;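 note: 0% = vehicle wells and 100% = reference inhibitor wells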
GDH-TPI counter-2 = inhibits GDH-TPI coupling enzymes, flagging Mtb FBA hits. shares compounds with FBA Mtb inh. GDH-TPI coupled enzyme counterscreen, fluorescence. inhibition, % at 1 µM. 5,600 compounds, 81% hits. AID 652141; in the data active = inhibition above about 10%
GDH-TPI dose = inhibits GDH-TPI coupling enzymes in dose response; shares compounds with FBA Mtb inh; GDH-TPI coupled enzyme assay, fluorescence, artifact counterscreen; IC50, µM; 170 compounds, 79% hits; AID 652145; call rule not given here
* marks the source's active call; other numbers are inactive results; nt = not tested or not shown; + = active, no number. Rows were chosen to be rich in hits. Some 4.5% of all compounds tested hit in one or more screens of this group. Cut-off read from the data, not from the text of the source, unless noted: active = inhibition above about 27%; inactive = the rest.

SMILES | FBA Mtb inh | PfHsp40 rescue | PrPC TRFRET | BJeLR viability | GDH-TPI counter-1 | PrP 5UTR inh | Mtb FBA inh conf | GDH-TPI counter-2 | others
Cn1c(NCCO)nc2c(c1=O)C1(CCCCC1)Cc1ccccc1-2 | 70* | -1 | -5 | 10 | 1 | -17 | + | +
Cc1cc(OC(C)C(=O)NC2CC(C)(C)NC(C)(C)C2)c2c(C)c(C)c(=O)oc2c1 (stereo not given) | 71* | nt | -7 | nt | 13 | nt | + | +
O=C(COC(=O)C1CC(=O)N(CCc2ccccc2)C1)c1ccc[nH]1 (stereo not given) | 0 | -1 | -4 | nt | -1 | -35 | nt | nt
O=c1cc(-c2ccco2)oc2ccc(Cl)cc12 | 21 | 0 | 5 | 2 | 12 | -26 | nt | nt
N#CC1=C(N)NC(=S)C(C(N)=O)C1c1ccc([N+](=O)[O-])cc1 (stereo not given) | 5 | -1 | -10 | 10 | 0 | -6 | nt | nt
O=C(c1ccccc1)N1CC[C@H]2[C@H](CCCN2Cc2cc(F)cc(F)c2)C1 | nt | nt | 3 | nt | nt | nt | nt | nt
CCCCCCSc1ccc(-c2nc3ccccn3c2NCCCC)cc1 | 45* | 324* | 5 | 5 | 8 | -25 | + | +
COc1ccc(-n2ccnc2SCC(=O)NO)cc1 | 1 | -1 | 6 | 0 | 5 | 4 | nt | nt
O=C(Nc1ccc(S(=O)(=O)Nc2ncccn2)cc1)c1ccccc1NS(=O)(=O)c1ccc(F)cc1 | 73* | -1 | 0 | -9 | 5 | -11 | -4 | -4
COc1ccc(COC[C@H](C)N2C[C@@H](C)[C@H](CN(C)S(=O)(=O)c3ccc(F)cc3)OCCCC[C@H](C)Oc3ccc(NC(=O)Nc4ccccc4)cc3C2=O)cc1 | nt | nt | -4 | nt | nt | nt | nt | nt
Nc1c(C(=O)NCCc2ccccc2)sc2nc(N3CCOCC3)c3c(c12)CCCC3 | 82* | 1 | 9 | 0 | 16 | -29 | 26 | 14*
COc1ccc2[nH]c(-c3ccccc3)cc2c1 | 100* | 0 | 5 | 2 | 8 | -49 | 91* | 71*
O=c1oc(-c2cccs2)nc2ccccc12 | -9 | -2 | 3 | 3 | 17 | -3 | nt | nt
COc1ccc(Nc2oc(-c3ccc(OC)cc3)nc2C#N)cc1 | 0 | 0 | -3 | -7 | -2 | -87 | nt | nt
O=C(c1nc2nc(-c3ccc(Cl)cc3)cc(C(F)(F)F)n2n1)N1CCOCC1 | 33* | 0 | -17 | 1 | 26 | -20 | 121* | 94*
O=C(c1cc(-c2ccccc2)on1)N1CCC(Oc2cccnc2)CC1 | nt | nt | 2 | nt | nt | nt | nt | nt
CCCN1CCN(C(c2cc3cc4c(cc3[nH]c2=O)OCO4)c2nnnn2C(C)(C)C)CC1 (stereo not given) | 66* | -1 | -1 | 0 | 12 | -2 | 58* | -3
CCC(=O)N1CCc2cc(Br)c(S(=O)(=O)N3CCC(C(=O)NC(C)(C)C)CC3)cc21 | nt | nt | 5 | nt | nt | nt | nt | nt
CCCCCc1ccc(NC(=O)OCCCN2CCC3(CCC(c4ccccc4)CC3)C2=O)cc1 (stereo not given) | nt | nt | 5 | nt | nt | nt | nt | nt
COc1ccc2nc(Nc3nc(CSc4nc5ccccc5s4)cc(=O)[nH]3)nc(C)c2c1 | nt | nt | nt | -1 | nt | nt | nt | nt
Cc1cccc(NC(=O)Cn2nnc(-c3ccccc3F)n2)c1C | nt | nt | 11 | nt | nt | nt | nt | nt
CC(Nc1oc(-c2ccco2)nc1C#N)c1ccccc1 (stereo not given) | 49* | 3 | -1 | -5 | 13 | -13 | 0 | -3
CCOc1ccc2[nH]c3c(N4CCc5ccccc5C4)ncnc3c2c1 | 32* | nt | 17 | 2 | 10 | nt | + | +
O=c1c2ccccc2oc2cc(Br)ccc12 | 0 | 0 | -6 | nt | 5 | -38 | nt | nt
CC1(C(=O)NCCc2ccccc2)Cc2c(-c3ccc4c(c3)OCO4)ccnc2O1 (stereo not given) | 46* | nt | 10 | nt | -6 | nt | 59* | 41*
